# Several values for one entry are separate records, joined by “and”; a condition that tells them apart may be missing. Equal values may be shown once. Results filed as inconclusive are left out. Where a call stands in place of a potency, no number is given. Activity calls are given as the source filed them. Unless noted, calls follow the shape of the dose curve; as a rule, active = well fitted curve in the direction sought with a large enough effect; inconclusive = small, poorly fitted or top-dose-only effect, or another doubt; inactive = no such curve, though single readings can be large; an effect the other way counts as inactive or inconclusive.
# How the values were obtained:
# [1] = biological target: Thyroid hormone receptor beta (Homo sapiens) (UniProt P10828); assay: qHTS assay for small molecule agonists of thyroid hormone receptor beta signaling (AID 588545; calls by dose curve)
# Chain of Thyroid hormone receptor beta (Homo sapiens) (P10828 whole entry, looked up): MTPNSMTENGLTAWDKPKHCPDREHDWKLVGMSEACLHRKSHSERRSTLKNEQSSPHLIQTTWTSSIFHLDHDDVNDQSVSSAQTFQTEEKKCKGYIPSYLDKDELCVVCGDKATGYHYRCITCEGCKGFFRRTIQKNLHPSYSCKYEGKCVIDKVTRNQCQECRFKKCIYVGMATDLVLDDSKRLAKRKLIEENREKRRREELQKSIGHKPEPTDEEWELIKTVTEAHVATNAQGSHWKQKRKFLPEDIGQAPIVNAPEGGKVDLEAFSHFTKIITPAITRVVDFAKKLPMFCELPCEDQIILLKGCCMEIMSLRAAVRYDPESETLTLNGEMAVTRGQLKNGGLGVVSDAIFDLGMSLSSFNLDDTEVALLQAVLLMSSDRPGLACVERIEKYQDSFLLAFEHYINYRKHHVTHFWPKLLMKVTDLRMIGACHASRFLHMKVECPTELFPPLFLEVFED
# How it was run: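 Efficacy and EC50 values derive from Hill fits of qHTS titration data, normalized to 10 nM T3 and DMSO-only wells. HEK 293 reporter cells were stimulated for 18 hrs at 37 C, with beta-lactamase activity measured by CCF4 fluorescence.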
# [2] = qHTS assay for small molecule antagonists of retinoid X receptor alpha signaling (AID 588546; active = well fitted inhibition curve with a large enough effect in the signal ratio, with a control signal flat, not every such curve was filed as active; the % refers to the signal ratio;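 also: cells stimulated with 9-cis-retinoic acid as agonist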); conditions: HEK293T RXRa-UAS-bla, beta-lactamase ratio, antagonist mode; measured here: W530 green channel, cytotoxicity proxy
# How it was run: (§1)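 Beta-lactamase reporter inhibition, read as CCF4 fluorescence ratio (ex 405, em 460/530 nm) after 2 h at RT. HEK293T UAS-bla cells, 2500/well, were stimulated with 9-cis-RA at 500 or 100 nM final alongside test compound for 18 h at 37 C.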
# [3] = biological target: Retinoic acid receptor RXR-alpha (Homo sapiens) (UniProt P19793); assay: as above; conditions: HEK293T RXRa-UAS-bla, beta-lactamase ratio, antagonist mode
# Chain of Retinoic acid receptor RXR-alpha (Homo sapiens) (P19793 whole entry, looked up): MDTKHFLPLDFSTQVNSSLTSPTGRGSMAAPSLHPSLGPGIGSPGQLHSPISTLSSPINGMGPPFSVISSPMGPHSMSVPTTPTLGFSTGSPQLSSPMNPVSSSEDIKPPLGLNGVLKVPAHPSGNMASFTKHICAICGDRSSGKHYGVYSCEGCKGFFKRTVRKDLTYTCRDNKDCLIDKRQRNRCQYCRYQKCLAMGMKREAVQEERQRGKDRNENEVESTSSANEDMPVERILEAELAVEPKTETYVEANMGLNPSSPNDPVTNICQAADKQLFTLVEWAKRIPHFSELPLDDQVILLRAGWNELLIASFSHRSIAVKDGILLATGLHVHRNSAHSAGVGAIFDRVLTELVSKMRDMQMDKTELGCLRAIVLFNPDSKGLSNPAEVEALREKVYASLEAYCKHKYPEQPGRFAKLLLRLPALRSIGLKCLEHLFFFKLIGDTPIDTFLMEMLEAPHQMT
# How it was run: as §1
# [4] = biological target: Voltage-gated inwardly rectifying potassium channel KCNH2 (Homo sapiens) (UniProt Q12809); assay: qHTS Assay for Small Molecule Inhibitors of the Human hERG Channel Activity (AID 588834);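 also: top concentration of the series differs between compounds; lower thallium flux fluorescence means stronger hERG block; nearly all actives have a fitted effect of over 50% in size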
# Chain of Voltage-gated inwardly rectifying potassium channel KCNH2 (Homo sapiens) (Q12809 whole entry, looked up): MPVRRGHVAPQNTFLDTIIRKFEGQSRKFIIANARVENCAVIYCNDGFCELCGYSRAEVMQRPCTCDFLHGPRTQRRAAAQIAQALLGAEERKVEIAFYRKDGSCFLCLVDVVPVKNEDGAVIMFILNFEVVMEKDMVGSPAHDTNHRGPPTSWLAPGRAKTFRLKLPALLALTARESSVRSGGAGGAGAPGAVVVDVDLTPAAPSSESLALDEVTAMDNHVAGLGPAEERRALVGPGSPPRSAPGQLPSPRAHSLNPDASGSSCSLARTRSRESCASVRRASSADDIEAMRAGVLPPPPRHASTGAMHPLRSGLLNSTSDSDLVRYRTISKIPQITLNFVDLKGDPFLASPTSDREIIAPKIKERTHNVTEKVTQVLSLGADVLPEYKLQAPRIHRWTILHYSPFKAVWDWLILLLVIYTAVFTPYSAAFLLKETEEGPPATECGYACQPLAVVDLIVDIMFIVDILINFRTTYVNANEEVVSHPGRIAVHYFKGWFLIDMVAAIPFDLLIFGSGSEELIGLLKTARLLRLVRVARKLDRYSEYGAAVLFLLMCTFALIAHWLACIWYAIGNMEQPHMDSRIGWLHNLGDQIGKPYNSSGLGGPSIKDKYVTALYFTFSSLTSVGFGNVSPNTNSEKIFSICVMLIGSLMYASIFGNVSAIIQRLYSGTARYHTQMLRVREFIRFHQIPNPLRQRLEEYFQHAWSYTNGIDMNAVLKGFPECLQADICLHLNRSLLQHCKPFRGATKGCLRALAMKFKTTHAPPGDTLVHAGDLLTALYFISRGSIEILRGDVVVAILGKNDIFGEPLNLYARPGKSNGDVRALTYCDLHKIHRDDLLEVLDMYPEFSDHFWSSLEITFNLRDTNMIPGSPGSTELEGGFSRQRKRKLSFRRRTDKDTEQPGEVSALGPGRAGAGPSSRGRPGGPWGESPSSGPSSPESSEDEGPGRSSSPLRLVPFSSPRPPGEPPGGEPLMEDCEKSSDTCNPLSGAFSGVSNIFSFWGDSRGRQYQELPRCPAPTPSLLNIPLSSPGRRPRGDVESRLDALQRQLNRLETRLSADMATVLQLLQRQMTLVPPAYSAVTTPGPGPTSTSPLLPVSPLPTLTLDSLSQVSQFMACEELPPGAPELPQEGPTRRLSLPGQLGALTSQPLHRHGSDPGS
# How it was run: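 U2OS cells transduced with hERG via BacMam (MOI ~100), plated 2000/well, loaded with FluxOR thallium dye, compound ~10 min, then stimulation buffer; fluorescence decrease read kinetically; AC50 from Hill fits.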
# [5] = biological target: Luciferin 4-monooxygenase (Photinus pyralis) (UniProt P08659); assay: Biochemical firefly luciferase enzyme assay for NPC (AID 624030);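 also: purified P. pyralis luciferase at 10 nM with luciferin and ATP substrate; series mostly up to about 59 µM; nearly all actives have a fitted effect of over 70% in size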
# Chain of Luciferin 4-monooxygenase (Photinus pyralis) (P08659 whole entry, looked up): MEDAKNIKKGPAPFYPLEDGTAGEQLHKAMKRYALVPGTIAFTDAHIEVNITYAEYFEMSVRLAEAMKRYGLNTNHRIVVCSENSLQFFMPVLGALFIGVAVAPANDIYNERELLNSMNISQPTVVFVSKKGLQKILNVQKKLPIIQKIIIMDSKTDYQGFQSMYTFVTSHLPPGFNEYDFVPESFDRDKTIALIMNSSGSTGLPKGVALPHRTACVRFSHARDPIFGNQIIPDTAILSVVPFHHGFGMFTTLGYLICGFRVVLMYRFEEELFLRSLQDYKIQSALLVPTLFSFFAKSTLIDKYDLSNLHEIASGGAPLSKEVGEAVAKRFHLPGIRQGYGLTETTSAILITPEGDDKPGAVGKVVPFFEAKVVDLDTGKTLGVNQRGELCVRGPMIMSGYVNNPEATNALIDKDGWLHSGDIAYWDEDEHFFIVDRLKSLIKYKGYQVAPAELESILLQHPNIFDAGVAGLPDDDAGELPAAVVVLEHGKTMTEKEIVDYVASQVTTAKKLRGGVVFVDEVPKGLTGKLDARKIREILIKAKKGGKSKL
# How it was run: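 Purified P. pyralis luciferase at 10 nM in 50 mM Tris Acetate (final), luminescence read within 5 minutes of enzyme addition to compounds. Activity normalised to PTC124 versus DMSO; concentration-response curves classed by r2, magnitude and activity.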
# [6] = S16 Schwann cell viability assay (CellTiter-Glo assay) (AID 624031);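 also: native untransfected S16 rat Schwann cells; cellular ATP luminescence as a viability measure; series mostly up to about 58 µM; nearly all actives have a fitted effect of over 70% in size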
# How it was run: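 Cells were seeded at 500-750 per well in phenol red-free DMEM with 10% FBS and left overnight. Compounds or DMSO were pinned in, incubation ran 24 h at 37 °C/5% CO2, then CellTiter-Glo reagent was added and luminescence measured.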
# [7] = biological target: Thyroid hormone receptor beta (Homo sapiens) (UniProt P10828); assay: qHTS assay for small molecule antagonists of thyroid hormone receptor beta signaling (AID 588547; active = well fitted inhibition curve with a large enough effect in the signal ratio, with a control signal flat, not every such curve was filed as active; the % refers to the signal ratio;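 also: cells stimulated with 0.4 nM T3 agonist during compound exposure; series mostly up to about 77 µM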); conditions: TR-UAS-bla HEK293, beta-lactamase ratio, antagonist mode, 18 h
# How it was run: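 TR-UAS-bla GripTite HEK293 cells in 2% charcoal/dextran FBS medium; compounds 0.59 nM to 92 uM with T3 at 0.4nM final, 18 h at 37 C. Beta-lactamase read by CCF4 fluorescence (460/530 nm); Hill fits gave IC50 and efficacy.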
# [8] = biological target: Glutaminase kidney isoform, mitochondrial (Homo sapiens) (UniProt O94925); assay: qHTS for Inhibitors of Glutaminase (GLS): LOPAC Validation (AID 624146);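 also: glutamate product detected by oxidase and peroxidase coupled Amplex red fluorescence gain; series mostly up to about 46 µM; nearly all actives have a fitted effect of over 60% in size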
# Chain of Glutaminase kidney isoform, mitochondrial (Homo sapiens) (O94925 whole entry, looked up, canonical isoform): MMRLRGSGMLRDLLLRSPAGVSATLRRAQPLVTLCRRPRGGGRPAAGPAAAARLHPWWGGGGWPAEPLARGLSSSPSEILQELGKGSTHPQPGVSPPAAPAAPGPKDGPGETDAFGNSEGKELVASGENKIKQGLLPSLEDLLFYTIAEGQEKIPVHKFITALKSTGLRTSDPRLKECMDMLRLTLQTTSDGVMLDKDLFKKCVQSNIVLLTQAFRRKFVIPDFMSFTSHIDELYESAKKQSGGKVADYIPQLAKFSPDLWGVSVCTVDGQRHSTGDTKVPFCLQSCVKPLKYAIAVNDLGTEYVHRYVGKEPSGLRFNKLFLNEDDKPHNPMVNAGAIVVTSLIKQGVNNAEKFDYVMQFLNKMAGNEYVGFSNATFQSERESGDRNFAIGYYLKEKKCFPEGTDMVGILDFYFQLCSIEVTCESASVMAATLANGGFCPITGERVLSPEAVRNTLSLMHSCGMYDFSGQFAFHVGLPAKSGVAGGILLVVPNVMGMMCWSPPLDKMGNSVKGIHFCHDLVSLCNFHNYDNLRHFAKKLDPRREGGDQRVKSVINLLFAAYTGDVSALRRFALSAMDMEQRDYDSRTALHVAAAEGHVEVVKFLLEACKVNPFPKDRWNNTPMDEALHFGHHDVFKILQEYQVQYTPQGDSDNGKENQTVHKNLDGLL
# How it was run: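 Enzyme dispensed in phosphate buffer (45 mM, pH 8.2, 0.02% Tween-20), compounds pinned in, then 1 mM L-glutamine solution and the glutamate oxidase–HRP–Amplex Red mix added; fluorescence read immediately and again after 30 min at room temperature.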
# [9] = biological target: Glucagon-like peptide 1 receptor (Homo sapiens) (UniProt P43220); assay: qHTS of GLP-1 Receptor Agonists: LOPAC Validation (AID 624148);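 also: higher luminescence signal means agonism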
# Chain of Glucagon-like peptide 1 receptor (Homo sapiens) (P43220 whole entry, looked up): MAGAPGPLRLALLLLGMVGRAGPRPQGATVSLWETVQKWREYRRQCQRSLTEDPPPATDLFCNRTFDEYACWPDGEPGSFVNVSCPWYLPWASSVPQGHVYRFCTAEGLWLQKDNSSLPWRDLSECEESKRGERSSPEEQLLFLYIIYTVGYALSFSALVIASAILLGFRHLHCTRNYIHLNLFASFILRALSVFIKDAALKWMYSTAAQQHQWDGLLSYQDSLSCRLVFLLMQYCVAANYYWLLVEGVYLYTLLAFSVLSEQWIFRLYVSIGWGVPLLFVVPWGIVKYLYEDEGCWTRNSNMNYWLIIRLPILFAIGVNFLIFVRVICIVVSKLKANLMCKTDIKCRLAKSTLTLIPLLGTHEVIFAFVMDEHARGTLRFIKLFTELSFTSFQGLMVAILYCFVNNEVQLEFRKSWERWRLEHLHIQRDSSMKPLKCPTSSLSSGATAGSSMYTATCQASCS
# How it was run: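 HEK293 cells stably co-expressing GLP-1R and a cAMP-responsive luciferase reporter, plated 12 hours before compound, then incubated 4-6 hr at 37 deg C. Luminescence read 12 min after detection reagent.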
# [10] = HTS Assay for Allosteric Antagonists of the Human D2 Dopamine Receptor: Hit Validation in HTRF (AID 624455);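 also: stable D1 dopamine receptor cell line scored for blocking the D1 response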
# How it was run: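 Signal from an HTRF read-out in D1-expressing stable cells gave hit activity as inhibition of the D1 response.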
# [11] = S16 Schwann cell PMP22 intronic element firefly luciferase assay (AID 624032); also: series mostly up to about 58 µM; nearly all actives have a fitted effect of over 30% in size
# How it was run: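 Rat S16 Schwann cells stably carrying firefly luciferase driven by a PMP22 intronic element, in 10% FBS, treated 24 h at 37 C. ONE-Glo luminescence normalized to PTC124 control and DMSO (0%); curves classed by r2, magnitude and activity.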
# [12] = S16 Schwann cell PMP22 intronic element beta-lactamase assay (AID 624044; calls by dose curve; also: nearly all actives have a fitted effect of over 15% in size)
# How it was run: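 Rat S16 Schwann cells with beta-Lac driven by a PMP22 intronic element, compound-treated 24 h at 37 °C. LiveBLAzer FRET B/G read: 460 nm normalized to potassium clavulanate vs DMSO; 535 nm FRET as viability; concentration-effect curves classified.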
# [13] = qHTS of Trypanosoma Brucei Inhibitors: LOPAC Validation (AID 624147)
# How it was run: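 Quantitative HTS: titrated library compounds versus trypanosomal pyruvate kinase in TEA buffer (pH 7.2) containing KCl, MgCl2, BSA and Tween-20. Reactions were initiated with ADP, 130 uM final. Kinase-Glo Plus luminescence was read after 45 min at RT.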
# [14] = qHTS of Nrf2 Activators: LOPAC Validation (AID 624149)
# How it was run: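 ARE reporter activation measured in AREc32 firefly luciferase cells after 24 hr compound exposure; Steady-Glo luminescence.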
compound,measurement,setting,value
O=C1CN(/N=C/c2ccc([N+](=O)[O-])o2)C(=O)N1,outcome,[1],inactive
same,max response,[2],9.13%
same,max response,[3],25.9% (inactive)
same,Potency,[4],inactive
same,Potency,[5],inactive
same,Potency,[6],inactive
CN(C)CCC(c1ccc(Cl)cc1)c1ccccn1 (stereo unspecified),outcome,[1],inactive
same,max response,[2],-0.244%
same,max response,[3],-3.52% (inactive)
same,activity change % (negative = inhibition),[7],-21.7% (inactive)
same,Potency,[5],inactive
same,Potency,[8],inactive
same,outcome,[9],inactive
same,Potency,[10],inactive
O=C(O)c1ccccc1Nc1cccc(C(F)(F)F)c1,outcome,[1],inactive
same,activity change % (negative = inhibition),[7],6.01% (inactive)
same,Potency,[4],inactive
CCCCCCCCCCCCCCCC(=O)OC(C)C,outcome,[1],inactive
same,max response,[2],-10.7%
same,max response,[3],8.58% (inactive)
same,activity change % (negative = inhibition),[7],-1.02% (inactive)
same,Potency,[4],inactive
same,Potency,[5],inactive
same,Potency,[6],inactive
same,Potency,[11],inactive
same,Potency,[12],inactive
CN(C)[C@@H]1C(=O)C(C(=O)NCN2CCCC2)=C(O)[C@@]2(O)C(=O)C3=C(O)c4c(O)cccc4[C@@](C)(O)C3C[C@@H]12 (stereo partly specified),Potency,[4],inactive
c1ccc2sc(SSc3nc4ccccc4s3)nc2c1,outcome,[1],inactive
same,max response,[2],-0.16% and -14.1%
same,max response,[3],0.434% (inactive) and -6.61% (inactive)
same,activity change % (negative = inhibition),[7],20.1% (inactive) and 3.58% (inactive)
same,Potency,[4],inactive
same,Potency,[5],inactive
same,Potency,[6],inactive
same,Potency,[11],inactive
CC(C(=O)O)c1ccc(C(=O)c2ccccc2)s1 (stereo unspecified),Potency,[4],inactive
O=C(OCc1ccccc1)c1ccccc1,outcome,[1],inactive
same,max response,[2],-18.5%
same,max response,[3],-1.47% (inactive)
same,activity change % (negative = inhibition),[7],12.6% (inactive)
same,Potency,[4],inactive
same,Potency,[11],inactive
CCCCCCCCCCCCCCCCCC(=O)O,max response,[2],-4.53% and -8.3% and -3.54%
same,max response,[3],-9.45% (inactive) and 1.81% (inactive) and 3.06% (inactive)
same,Potency,[4],inactive
same,Potency,[5],inactive
same,Potency,[6],inactive
same,Potency,[11],inactive
same,Potency,[12],inactive
Nc1ccc(O)c(C(=O)O)c1,max response,[2],7.86% and -11.8%
same,max response,[3],19.2% (inactive) and -15.8% (inactive)
same,Potency,[4],inactive
same,Potency,[6],inactive
same,Potency,[11],inactive
CC(C)(C)NCC(O)COc1nsnc1N1CCOCC1 (stereo unspecified),Potency,[4],inactive
Nc1cc(-c2ccncc2)c[nH]c1=O,outcome,[1],inactive
same,max response,[2],-6.03%
same,max response,[3],-6.86% (inactive)
same,Potency,[4],inactive
same,Potency,[5],inactive
same,Potency,[6],inactive
same,Potency,[11],inactive
same,Potency,[12],inactive
Nc1ccc(O)c([N+](=O)[O-])c1,outcome,[1],inactive
same,max response,[2],-7.08% and 0.284%
same,max response,[3],32% (inactive) and 10.1% (inactive)
same,activity change % (negative = inhibition),[7],3.22% (inactive) and -23.9% (inactive)
same,Potency,[4],inactive
c1cnc2c(c1)ccc1cccnc12,activity change % (negative = inhibition),[7],-10.3% (inactive)
same,Potency,[4],inactive
same,Potency,[8],inactive
same,Potency,[13],inactive
same,outcome,[9],inactive
same,outcome,[14],inactive
same,Potency,[10],inactive
